# Source: PubChem
# Rows were chosen to be rich in hits. Some 15% of all compounds tested hit in one or more screens of this group.
# TDP1 cell noCPT: qHTS for Inhibitors of human tyrosyl-DNA phosphodiesterase 1 (TDP1): qHTS in cells in absence of CPT | DT40 Tdp1-/- hTDP1 cells, no CPT, ATP luminescence, 48 h | Potency, µM (top dose mostly 46.2 µM), hits mostly inhibitors | 15% of 420,000 active | AID 686978, 2013; note: nearly all actives have a fitted effect of over 55% in size
#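 Growth kinetics read by CellTiter-Glo luminescence after ≥48 hr at 37 °C. Cells: DT40 Tdp1-/- stably carrying human TDP1, 400 per well, compound exposure in the absence of CPT (DMSO vehicle).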
# TDP1 cell CPT: qHTS for Inhibitors of human tyrosyl-DNA phosphodiesterase 1 (TDP1): qHTS in cells in presence of CPT; 12% of 420,000 active; Potency, µM (series often up to 46.2 µM), actives largely listed as inhibitors; chicken DT40 Tdp1-/-;hTDP1 cells + 20 nM CPT, ATP luminescence, 48 h; note: nearly all actives have a fitted effect of over 55% in size
#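 Chicken DT40 Tdp1-/- cells stably complemented with human TDP1 were seeded at 400 cells/well in medium containing 20 nM camptothecin, exposed to pin-transferred compounds, and grown at 37 °C for at least 48 hr. Viability was read as ATP luminescence.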
# VP16 counter: VP16 counterscreen qHTS for inhibitors of ROR gamma transcriptional activity | Drosophila S2 Gal4-VP16 UAS-luciferase, luminescence, 20 h | Potency, µM (doses to about 53.6 µM), usual class: inhibitors | 3.5% of 310,000 active | AID 2546, 2010;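 note: Gal4-VP16 expression switched on by copper sulfate through the metallothionein promoter; nearly all actives have a fitted effect of over 50% in size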
# ELG1 DNA repair: qHTS screen for small molecules that inhibit ELG1-dependent DNA repair in human embryonic kidney (HEK293T) cells expressing luciferase-tagged ELG1 | AID 504467, 2011 | HEK293T ELG1-luciferase reporter, luminescence, 16 h; DNA damage induced by 5-fluorouridine | 2.3% of 330,000 active | Potency, µM (titrated, usually from 46.1 µM), usual class: inhibitors; note: nearly all actives have a fitted effect of over 55% in size
#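 Luminescence from the luciferase reporter, measured 30 min after ONE-Glo reagent at room temperature, was the read-out. Beforehand, 2,000 cells per well were exposed for 16 hr at 37 °C to 5-fluorouridine together with compound or vehicle.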
# RORg inh: qHTS for inhibitors of ROR gamma transcriptional activity. Drosophila S2 Gal4-RORgamma UAS-luciferase reporter, 20 h. Potency, µM (series often up to 53.6 µM), most hits filed as inhibitors. 5.4% of 310,000 active; note: nearly all actives have a fitted effect of over 60% in size
#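 Stably transfected Drosophila Schneider cells are the test system, with ROR gamma fused to Gal4 and luciferase under UAS control; luminescence is read after 20 hr of 700 uM copper sulfate induction at ambient temperature.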
# ALOX12 inh: Primary qHTS assay for inhibitors of human arachidonate 12S-lipoxygenase (ALOX12): Round 2; purified 12hLO, xylenol orange hydroperoxide absorbance; Potency, µM (doses to about 108 µM), hits mostly inhibitors; 1.1% of 580,000 active; AID 1671190, 2021
# Target sequence (P18054 whole entry, looked up): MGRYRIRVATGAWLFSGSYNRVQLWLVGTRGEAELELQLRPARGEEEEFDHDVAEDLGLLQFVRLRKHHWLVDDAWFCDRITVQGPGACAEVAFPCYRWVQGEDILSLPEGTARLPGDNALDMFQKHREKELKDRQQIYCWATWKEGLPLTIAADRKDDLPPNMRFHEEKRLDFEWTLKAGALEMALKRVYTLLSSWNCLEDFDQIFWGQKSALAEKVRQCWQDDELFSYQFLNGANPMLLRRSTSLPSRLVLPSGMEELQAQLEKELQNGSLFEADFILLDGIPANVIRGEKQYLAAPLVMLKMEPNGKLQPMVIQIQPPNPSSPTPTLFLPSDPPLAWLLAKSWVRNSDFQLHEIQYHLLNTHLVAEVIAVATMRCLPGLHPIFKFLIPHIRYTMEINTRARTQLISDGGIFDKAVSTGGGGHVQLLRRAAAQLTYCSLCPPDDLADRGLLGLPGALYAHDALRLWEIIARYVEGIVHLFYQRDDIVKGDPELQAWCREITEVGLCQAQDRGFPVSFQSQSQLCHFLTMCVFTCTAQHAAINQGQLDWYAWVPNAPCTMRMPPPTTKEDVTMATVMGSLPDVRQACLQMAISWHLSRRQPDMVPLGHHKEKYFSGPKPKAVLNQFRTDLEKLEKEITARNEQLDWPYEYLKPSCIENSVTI
#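 Purified human 12hLO (150 nM final) in 25 mM Hepes, 0.01% Triton X-100, pH 7.0 was preincubated 15 min at room temperature with compound. Then 40 uM arachidonic acid was added, 30 min. Hydroperoxide was read by Fe-XO absorbance ratio 573/405 nm.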
# Hits are given with their value; i = inactive; ? = inconclusive; nt = no result shown; [ ] = dose if it differs, or a comment. Calls come from the whole dose curve; as a rule, active = well fitted curve in the direction sought with a large enough effect; inconclusive = small, poorly fitted or top-dose-only effect, or another doubt; inactive = no such curve, though single readings can be large; an effect the other way counts as inactive or inconclusive.
SMILES,TDP1 cell noCPT,TDP1 cell CPT,VP16 counter,ELG1 DNA repair,RORg inh,ALOX12 inh
CC(=O)Nc1ccc(CN(C)c2c(C)nc3ccc(C(=O)N(C)Cc4ccccc4)cn23)cc1,16µM,?,nt,nt,nt,i
CCCCCCOc1ccc(/C=C/c2nc3ccccc3s2)cc1,nt,nt,nt,nt,nt,i
COc1cccc(CC(=O)NCc2nnc3cc(-c4nc(C(C)C)no4)ccn23)c1,nt,nt,nt,nt,nt,i
COc1ccc(Nc2nc(COC(=O)c3ccc4c(c3)C(=O)N(C)C4=O)cs2)cc1,nt,nt,nt,nt,nt,i
CC(=O)NC(C)(c1ccccc1)c1nc(-c2cccc(F)c2)cs1 (configuration not stated),?,29µM,nt,nt,nt,i
Cc1nnc(SCC(=O)NC(=O)NCCC(C)C)s1,i,i,i,i,i,i
Cc1ccccc1-n1c(=O)c2c3c(sc2n2cnnc12)CCCC3,16µM,15µM,nt,nt,nt,?
COc1ccc(OCCn2cc(C(=O)c3ccco3)c3ccccc32)cc1,26µM,21µM,nt,nt,nt,i
O=C(c1cc(-c2ccc(Cl)cc2)on1)N(Cc1cccc(F)c1)Cc1ccco1,18.4µM,?,nt,nt,nt,i
CCc1ccc(OCC(=O)NC(NC(=S)Nc2ccc(C)cc2C)C(Cl)(Cl)Cl)cc1 (configuration not stated),23µM,?,?,i,10µM,?
C/C(=N\NC(=O)C(=O)Nc1ccc(C)c(Cl)c1)c1ccncc1,2.3µM,1.6µM,?,i,?,i
CCOC(=O)C1=c2s/c(=C\c3cccnc3)c(=O)n2C(N)=C(C(=O)OC)C1c1cccnc1 (configuration not stated),14.6µM,23.1µM,i,?,i,i
c1ccc(Nc2nc(N3CCCCC3)nc(N3CCNCC3)n2)cc1,18µM,29µM,i,i,i,i
CC(C)N1C(=O)CC(Nc2cccc3cccc(N)c23)C1=O (configuration not stated),21µM,23µM,i,?,i,i
CC(C)(C)C(=O)NC(=S)Nc1sc2c(c1C#N)CCCCC2,23µM,?,14µM,?,7.1µM,i
Cc1c(C(=O)N2CCC(C)CC2)c(S(=O)(=O)NCc2ccc(F)cc2)c(C)n1C,nt,nt,nt,nt,nt,i
N#Cc1ccc(CSc2nnc(-c3ccncc3)n2CCc2ccccc2)cc1,?,i,i,23µM,i,i
Cc1cc(C(=O)N2CCC3(CC2)NCCc2c3[nH]c3ccccc23)n(C)n1,nt,nt,nt,nt,nt,i
CCn1c(=O)n(CC)c2cc(N3CCCCC3)c(NC(=O)Nc3cc(Cl)ccc3OC)cc21,18µM,23µM,nt,nt,nt,i
O=[N+]([O-])c1ccc2[nH]c(O)c(N=NC(=S)Nc3cccnc3)c2c1,i,i,i,i,i,?
CC(C)(C)c1ccc(S(=O)(=O)N2CCC(c3nc4ccc(Cl)cc4[nH]3)CC2)cc1,?,?,i,21µM,?,i
CCc1ccc2[nH]c(O)c(N=Nc3nc(-c4ccccc4)cs3)c2c1,?,?,?,i,13µM,i
COc1ccc(-n2nnnc2SCC(=O)c2ccc3c(c2)OCCO3)c(OC)c1,13µM,?,?,i,i,i
O=C(CSc1nc2c([nH]c3ccccc32)c(=O)n1-c1ccc(Cl)cc1)N1CCCCCC1,20.6µM,?,nt,nt,nt,i
CCCc1nc2ccc(Cl)cn2c1Cc1cccc(Cl)c1,8.2µM,10.3µM,nt,nt,nt,?
SMILES,TDP1 cell noCPT,TDP1 cell CPT,VP16 counter,ELG1 DNA repair,RORg inh,ALOX12 inh
O=C(Cc1ccccc1O)N1CCCC(CCc2c(F)cccc2F)C1 (configuration not stated),nt,nt,nt,nt,nt,i
CCOC(=O)Cc1c(-c2cccc(Cl)c2)nc2c3ccccc3ccn12,20.6µM,?,nt,nt,nt,i
O=C(Oc1cccc2cccnc12)c1ccco1,21µM,?,4µM,i,1.6µM,i
Cc1ccc(OC(C)C(=O)Nc2ccncc2)cc1C (configuration not stated),?,?,?,?,i[1.91 µM],?
O=C(NC(NC(=S)Nc1cccc(C(=O)O)c1)C(Cl)(Cl)Cl)OCc1ccccc1 (configuration not stated),i,i,i,i,i,i
CCOC(=O)c1sc2nc(C)nc(NCc3ccccc3OC)c2c1C,?,23µM,i,?,i,i
COc1ccc(CN2C(=O)O[C@@H]3CN(C4CCCCC4)C[C@@H]32)cc1OC,nt,nt,nt,nt,nt,i
O=C(NCCCN1CCN(c2ccccc2)CC1)c1cc2c(s1)-c1ccccc1OC2,23.1µM,?,nt,nt,nt,i
CCOC(=O)c1sc2nc(C)nc(N3CCN(c4ncccn4)CC3)c2c1C,15µM,?,i,?,i,i
COc1ccc(C(=O)Oc2ccccc2)cc1Br,nt,nt,nt,nt,nt,i
CS(=O)(=O)N(CCc1ccccc1)CC(=O)N1CCN(c2ccccc2)CC1,i,i,i,?,?,?
CCc1c(C)sc(NC(=O)CSc2ccccc2)c1C#N,nt,nt,nt,nt,nt,i
CCCOC(=O)C1=C(C)NC2=C(C(=O)CCC2)C1c1cccc(O)c1 (configuration not stated),nt,nt,nt,nt,nt,i
COc1ccc(C2c3ccc(O)cc3Oc3ncn4nc(-c5ccncc5)nc4c32)cc1OC (configuration not stated),23.1µM,?,i,?,i,i
CCOc1cccc2sc(N(Cc3cccnc3)C(=O)c3ccco3)nc12,?,?,nt,nt,nt,i
Cc1cccc(N2CCN(C(=O)Cn3sc4nc(C)cc(C)c4c3=O)CC2C)c1 (configuration not stated),4.6µM,3.7µM,13µM,i,7.1µM,nt
COC[C@@H]1CN(C(=O)c2cccc(C)c2)C[C@H]1c1nc(C2CC2)no1,nt,nt,nt,nt,nt,i
O=C(Nc1ccc(OC(=O)c2ccco2)cc1)c1ccco1,i,i,i,i,?,?
CCCCNC(=O)C(C)N(CCN(C)C)C(=O)CCCN1C(=O)NC(c2ccc([N+](=O)[O-])cc2)C(C(=O)OCc2ccccc2)=C1C (configuration not stated),23µM,18µM,nt,i,nt,nt
O=C(CSc1nc2ccccc2s1)NCCc1ccc(F)cc1,nt,nt,nt,nt,nt,i
Fc1cccc(Cc2c(-c3ccccc3)nc3c4ccccc4ccn23)c1,16.4µM,?,nt,nt,nt,i
CCc1cccc(NC(=O)Cn2c(=O)n(CC3CCC(C(=O)NCCc4ccccc4)CC3)c(=O)c3ccccc32)c1 (configuration not stated),13µM,21µM,nt,nt,nt,i
CC(C)(C=O)C1=CC(=O)c2ccccc2C1=O,0.411µM,0.184µM,5.01µM,?,14.1µM,39.8µM
CNS(=O)(=O)c1ccc(NC(=O)c2ccoc2C)cc1,i,i,i,?,i,i
Cc1cccc2sc(NC(=O)C3c4ccccc4Oc4ccccc43)nc12,?,11.6µM,i,?,i,i
